Data as given in PubChem BioAssay AID1159580 (chemical genetic matrix, 2015).
Values joined by “and” are separate entries in the source; they are usually repeats but may differ in a detail not shown here. Equal entries are not always repeated. Screen size: about 5,500 compounds; about 2,000 (36%) were called active. Inconclusive results (about 18%) are left out. No stated cut-off is given here; in the data, active means normalized growth mostly below about 0.91 (no sharp cut-off); inconclusive means no clear call, values can overlap the other calls; inactive means mostly above about 0.92. Some of the results follow.

Experiment: chemical genetic growth profiling, strain panel (AID 1159580);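 further: tested at 20 µM; growth read once vehicle control cultures reached saturation at 30 °C; 1 = growth at the plate median or of vehicle wells; lower values mean less growth of the strain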
Settings: S. cerevisiae deletion strains, growth OD

Measured: normalized growth

CCCCC1C(=O)N(c2ccccc2)N(c2ccc(O)cc2)C1=O (stereo not given)
inactive: locus YAL021C, strain ccr4, hits give low values 1.02 | locus YAL026C, strain drs2, hits give low values 0.998 | locus YAL030W, strain snc1, hits give low values 1 | locus YBL061C, strain skt5, hits give low values 0.999 | locus YBR009C, strain hhf1, hits give low values 0.998 | locus YBR021W, strain FUR4, hits give low values 0.995 | locus YBR023C, strain chs3, hits give low values 1 | locus YBR171W, strain sec66, hits give low values 1.01 | locus YBR229C, strain ROT2, hits give low values 0.953 | locus YBR231C, strain swc5, hits give low values 1 | locus YBR279W, strain paf1, hits give low values 0.993 | locus YCL011C, strain gbp2, hits give low values 1.01 | locus YCL016C, strain dcc1, hits give low values 1.01 | locus YCL029C, strain bik1, hits give low values 0.969 | locus YCL061C, strain MRC1, hits give low values 1.01 | locus YCL069W, strain vba3, hits give low values 1 | locus YCR088W, strain abp1, hits give low values 1.01 | locus YDL005C, strain med2, hits give low values 0.995 | locus YDL035C, strain GPR1, hits give low values 0.972 | locus YDL040C, strain nat1, hits give low values 0.997 | locus YDL074C, strain BRE1, hits give low values 0.947 | locus YDL101C, strain DUN1, hits give low values 0.98 | locus YDL134C, strain PPH21, hits give low values 0.999 | locus YDL185W, strain tfp1, hits give low values 0.974 | locus YDL192W, strain arf1, hits give low values 0.984 | locus YDR001C, strain nth1, hits give low values 0.995 | locus YDR069C, strain doa4, hits give low values 0.988 | locus YDR101C, strain arx1, hits give low values 1.01 | locus YDR137W, strain rgp1, hits give low values 0.98 | locus YDR150W, strain NUM1, hits give low values 0.979 | locus YDR159W, strain sac3, hits give low values 1 | locus YDR162C, strain NBP2, hits give low values 0.99 | locus YDR195W, strain ref2 0.987 | locus YDR297W, strain sur2, hits give low values 1.01 | locus YDR318W, strain mcm21, hits give low values 0.994 | locus YDR334W, strain swr1, hits give low values 1.01 | locus YDR335W, strain msn5, hits give low values 1.01 | locus YDR388W, hits give low values 0.998 | locus YDR392W, strain spt3, hits give low values 1.01 | locus YDR502C, strain sam2, hits give low values 0.99 | locus YEL003W, strain gim4, hits give low values 0.998 | locus YEL037C, strain rad23, hits give low values 1 | locus YEL061C, strain CIN8 (second series), hits give low values 1 | locus YEL061C, strain CIN8, hits give low values 0.987 | locus YER015W, strain faa2, hits give low values 0.996 | locus YER016W, strain bim1, hits give low values 0.998 | locus YER110C, hits give low values 0.965 | locus YER111C, strain swi4, hits give low values 1 | locus YER155C, strain BEM2 (second series), hits give low values 1.04 | locus YER155C, strain BEM2, hits give low values 0.997 | locus YER167W, strain BCK2, hits give low values 0.987 | locus YFR010W, strain ubp6, hits give low values 1.01 | locus YGL078C, strain dbp3, hits give low values 0.995 | locus YGL086W, strain mad1, hits give low values 0.963 | locus YGL167C, strain pmr1, hits give low values 1 | locus YGL173C, strain kem1, hits give low values 0.983 | locus YGL227W, strain vid30, hits give low values 1.01 | locus YGL240W, strain doc1, hits give low values 1 | locus YGL248W, strain PDE1, hits give low values 0.97 | locus YGL253W, strain hxk2, hits give low values 1.01 | locus YGR135W, strain pre9, hits give low values 0.988 | locus YGR229C, strain SMI1, hits give low values 0.992 | locus YGR252W, strain gcn5, hits give low values 0.893 | locus YHR013C, strain ard1, hits give low values 1 | locus YHR027C, strain rpn1, hits give low values 0.999 | locus YHR030C, strain SLT2, hits give low values 0.999 and 0.974 | locus YHR079C, strain IRE1 (second series), hits give low values 0.997 | locus YHR079C, strain IRE1, hits give low values 0.973 | locus YHR094C, strain hxt1, hits give low values 0.993 | locus YHR129C, strain ARP1, hits give low values 0.982 | locus YHR142W, strain chs7, hits give low values 1.01 | locus YHR200W, strain rpn10, hits give low values 0.988 | locus YIL066C, strain RNR3, hits give low values 0.976 | locus YIL073C, strain SPO22, hits give low values 1.01 | locus YIL125W, strain kgd1, hits give low values 0.985 | locus YIR030C, strain dcg1, hits give low values 0.983 | locus YJL092W, strain hpr5, hits give low values 1.01 | locus YJL095W, strain BCK1 (second series), hits give low values 1.01 | locus YJL095W, strain BCK1, hits give low values 1 and 0.992 | locus YJL115W, strain asf1, hits give low values 1.01 | locus YJL129C, strain trk1, hits give low values 0.997 | locus YJL134W, strain LCB3, hits give low values 0.988 | locus YJL154C, strain vps35, hits give low values 1 | locus YJL164C, strain tpk1, hits give low values 0.994 | locus YJL166W, strain qcr8, hits give low values 1.01 | locus YJL168C, strain set2, hits give low values 0.994 | locus YJL187C, strain SWE1 (second series), hits give low values 0.98 | locus YJL187C, strain SWE1, hits give low values 1 | locus YJR043C, strain POL32, hits give low values 0.999 | locus YJR066W, strain TOR1, hits give low values 0.93
